# Test results: PubChem BioAssay AID1159580 (chemical genetic matrix, 2015)
# Several values for one entry are separate records, joined by “and”; a condition that tells them apart may be missing. Identical values can stand only once. Screen size: about 5,500 compounds; about 2,000 (36%) were called active. Roughly 18% stayed inconclusive and do not appear here. Cut-off read from the data, not from the text of the source: active = normalized growth mostly below about 0.91 (no sharp cut-off); inconclusive = no clear call, values can overlap the other calls; inactive = mostly above about 0.92. The list shows a part of the results. Where a structure was tested more than once in an assay, its records may differ in their call.
# Test: chemical genetic growth profiling, strain panel (AID 1159580);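 note: tested at 20 µM; growth read once vehicle control cultures reached saturation at 30 °C; 1 = growth at the plate median or of vehicle wells; lower values mean less growth of the strain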
# Details: S. cerevisiae deletion strains, growth OD
smiles,measurement,setting,value
O=c1cc(-c2ccccc2)oc2cc(O)cc(O)c12,normalized growth,"locus YAL013W, strain DEP1, stronger effect = lower value",0.956 (inactive)
same,normalized growth,"locus YAL021C, strain ccr4, stronger effect = lower value",0.968 (inactive) and 0.933 (inactive)
same,normalized growth,"locus YAL026C, strain drs2, stronger effect = lower value",0.911 (inactive) and 0.786 (active)
same,normalized growth,"locus YAL030W, strain snc1, stronger effect = lower value",0.943 (inactive) and 0.913 (active)
same,normalized growth,"locus YBL061C, strain skt5, stronger effect = lower value",0.904 (active)
same,normalized growth,"locus YBR009C, strain hhf1, stronger effect = lower value",0.915 (inactive) and 0.773 (active)
same,normalized growth,"locus YBR021W, strain FUR4, stronger effect = lower value",1.01 (inactive)
same,normalized growth,"locus YBR023C, strain chs3, stronger effect = lower value",1.01 (inactive) and 0.851 (active)
same,normalized growth,"locus YBR171W, strain sec66, stronger effect = lower value",0.953 (inactive) and 0.858 (active)
same,normalized growth,"locus YBR229C, strain ROT2, stronger effect = lower value",0.993 (inactive)
same,normalized growth,"locus YBR231C, strain swc5, stronger effect = lower value",0.938 (inactive) and 0.875 (active)
same,normalized growth,"locus YBR279W, strain paf1, stronger effect = lower value",0.947 (inactive) and 0.922 (active)
same,normalized growth,"locus YCL011C, strain gbp2, stronger effect = lower value",0.937 (inactive) and 0.86 (active)
same,normalized growth,"locus YCL016C, strain dcc1, stronger effect = lower value",1.07 (inactive) and 0.875 (active)
same,normalized growth,"locus YCL029C, strain bik1, stronger effect = lower value",0.911 (inactive)
same,normalized growth,"locus YCL061C, strain MRC1, stronger effect = lower value",0.951 (inactive) and 0.802 (active)
same,normalized growth,"locus YCL069W, strain vba3, stronger effect = lower value",0.978 (inactive) and 0.896 (active)
same,normalized growth,"locus YCR088W, strain abp1, stronger effect = lower value",0.957 (inactive) and 0.923 (inactive)
same,normalized growth,"locus YDL005C, strain med2, stronger effect = lower value",0.961 (inactive) and 0.958 (inactive)
same,normalized growth,"locus YDL035C, strain GPR1, stronger effect = lower value",0.919 (inactive)
same,normalized growth,"locus YDL040C, strain nat1, stronger effect = lower value",1.02 (inactive) and 0.916 (active)
same,normalized growth,"locus YDL074C, strain BRE1, stronger effect = lower value",0.87 (inactive)
same,normalized growth,"locus YDL101C, strain DUN1, stronger effect = lower value",0.987 (inactive)
same,normalized growth,"locus YDL134C, strain PPH21, stronger effect = lower value",0.954 (inactive)
same,normalized growth,"locus YDL185W, strain tfp1, stronger effect = lower value",0.946 (inactive)
same,normalized growth,"locus YDL192W, strain arf1, stronger effect = lower value",0.919 (inactive)
same,normalized growth,"locus YDR001C, strain nth1, stronger effect = lower value",0.96 (inactive) and 0.917 (active)
same,normalized growth,"locus YDR069C, strain doa4, stronger effect = lower value",0.926 (inactive) and 0.919 (inactive)
same,normalized growth,"locus YDR101C, strain arx1, stronger effect = lower value",0.921 (inactive)
same,normalized growth,"locus YDR137W, strain rgp1, stronger effect = lower value",0.675 (active) and 0.533 (active)
same,normalized growth,"locus YDR150W, strain NUM1, stronger effect = lower value",0.973 (inactive)
same,normalized growth,"locus YDR159W, strain sac3, stronger effect = lower value",0.853 (active) and 0.785 (active)
same,normalized growth,"locus YDR162C, strain NBP2, stronger effect = lower value",0.92 (inactive)
same,normalized growth,"locus YDR195W, strain ref2",0.986 (inactive) and 1.15 [resistant] (active)
same,normalized growth,"locus YDR297W, strain sur2, stronger effect = lower value",0.946 (inactive) and 0.907 (active)
same,normalized growth,"locus YDR318W, strain mcm21, stronger effect = lower value",0.902 (active)
same,normalized growth,"locus YDR334W, strain swr1, stronger effect = lower value",0.954 (inactive) and 0.887 (active)
same,normalized growth,"locus YDR335W, strain msn5, stronger effect = lower value",0.957 (inactive) and 0.88 (active)
same,normalized growth,"locus YDR388W, stronger effect = lower value",0.914 (active)
same,normalized growth,"locus YDR392W, strain spt3, stronger effect = lower value",0.595 (active) and 0.401 (active)
same,normalized growth,"locus YDR502C, strain sam2, stronger effect = lower value",0.922 (inactive)
same,normalized growth,"locus YEL003W, strain gim4, stronger effect = lower value",0.952 (inactive) and 0.809 (active)
same,normalized growth,"locus YEL037C, strain rad23, stronger effect = lower value",0.941 (inactive) and 0.911 (active)
same,normalized growth,"locus YEL061C, strain CIN8 (second series), stronger effect = lower value",0.961 (inactive) and 0.888 (active)
same,normalized growth,"locus YEL061C, strain CIN8, stronger effect = lower value",0.967 (inactive)
same,normalized growth,"locus YER015W, strain faa2, stronger effect = lower value",0.936 (inactive) and 0.867 (active)
